Bioassay records: PubChem, National Center for Advancing Translational Sciences (NCATS)
RORgamma inh = qHTS for inhibitors of ROR gamma transcriptional activity; Nuclear receptor ROR-gamma (Mus musculus), P51450; Drosophila S2 Gal4-RORgamma UAS-luciferase reporter, 20 h; Potency, µM (doses to about 53.6 µM), actives largely listed as inhibitors; hit rate 5.4% among 310,000; also: nearly all actives have a fitted effect of over 60% in size
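Drosophila S2 cells stably expressing Gal4-DBD/mouse RORγ fusion under metallothionein promoter plus UAS-luciferase; compound 1 h, then 700 uM CuSO4 induction for 20 h at ambient temperature; inhibition read as reduced luminescence.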
ALDH1A1 inh = qHTS Assay for Inhibitors of Aldehyde Dehydrogenase 1 (ALDH1A1); Purified ALDH1A1, NADH fluorescence, propionaldehyde substrate; Potency, µM (top dose mostly 75.3 µM), hits mostly inhibitors; Aldehyde dehydrogenase 1A1 (Homo sapiens), P00352; AID 1030, 2008; hit rate 7.3% among 220,000; active = well fitted inhibition curve with a large enough effect, not every such curve was filed as active; inconclusive = small, poorly fitted or top-dose-only effect, or another doubt; inactive = no such curve, though single readings can be large or run the other way
Target sequence (P00352 whole entry, looked up): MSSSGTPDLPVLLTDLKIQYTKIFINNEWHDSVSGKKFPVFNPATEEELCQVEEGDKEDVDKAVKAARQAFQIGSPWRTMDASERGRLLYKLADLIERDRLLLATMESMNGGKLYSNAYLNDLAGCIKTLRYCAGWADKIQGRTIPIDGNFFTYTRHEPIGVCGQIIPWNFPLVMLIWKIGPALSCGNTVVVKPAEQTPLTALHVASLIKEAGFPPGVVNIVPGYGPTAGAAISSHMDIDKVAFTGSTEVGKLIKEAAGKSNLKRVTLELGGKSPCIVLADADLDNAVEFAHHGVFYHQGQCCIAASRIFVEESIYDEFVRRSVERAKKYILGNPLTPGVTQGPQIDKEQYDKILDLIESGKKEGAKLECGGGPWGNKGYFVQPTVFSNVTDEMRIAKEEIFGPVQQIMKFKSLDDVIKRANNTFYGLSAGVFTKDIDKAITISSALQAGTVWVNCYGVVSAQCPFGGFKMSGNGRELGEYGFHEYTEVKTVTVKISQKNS
Gal4-VP16 FLuc = VP16 counterscreen qHTS for inhibitors of ROR gamma transcriptional activity | Drosophila S2 Gal4-VP16 UAS-luciferase, luminescence, 20 h | Potency, µM (titrated, usually from 53.6 µM), hits mostly inhibitors | hit rate 3.5% among 310,000;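 also: Gal4-VP16 expression switched on by copper sulfate through the metallothionein promoter; nearly all actives have a fitted effect of over 50% in size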
Sfp PPTase inh = qHTS Assay for Inhibitors of Bacillus subtilis Sfp phosphopantetheinyl transferase (PPTase); AID 1490, 2009; Potency, µM, usual class: inhibitors; 4'-phosphopantetheinyl transferase ffp (Bacillus subtilis), Q9F4F7; hit rate 3.5% among 310,000; Biochemical Sfp PPTase activity, qHTS;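 also: the enzyme is Sfp with the accession as filed and its product quenches rhodamine fluorescence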
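Reaction rates are the 30-min fluorescence difference (ex 525, em 598 nm) in wells containing 15 nM Sfp, 5 uM rhodamine-CoA and 12.5 uM BHQ-2-YbbR at pH 7.6 with 10 mM MgCl2.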
PLK1 PBD inh = qHTS for Inhibitors of PLK1-PDB (polo-like kinase 1 - polo-box domain): Primary Screen; AID 720504, 2013; Potency, µM, actives largely listed as inhibitors; hit rate 2.8% among 360,000; Serine/threonine-protein kinase PLK1 (Homo sapiens), P53350; Plk1 PBD binding of FITC phosphopeptide, fluorescence polarization; also: series mostly up to about 57 µM; nearly all actives have a fitted effect of over 65% in size
Numbers stand for hits; - = inactive; ? = inconclusive; . = not tested or not shown; [ ] = remark or other dose. Compounds with a hit are over-represented: about 12% of the library has one in this group of screens. Unless noted, calls follow the shape of the dose curve; as a rule, active = well fitted curve in the direction sought with a large enough effect; inconclusive = small, poorly fitted or top-dose-only effect, or another doubt; inactive = no such curve, though single readings can be large; an effect the other way counts as inactive or inconclusive.

SMILES | RORgamma inh | ALDH1A1 inh | Gal4-VP16 FLuc | Sfp PPTase inh | PLK1 PBD inh
COC(=O)c1ccc(C2C(C(=O)c3cc4ccccc4o3)=C(O)C(=O)N2c2cc(C)on2)cc1 (stereo not given) | - | . | ? | - | ?
Cc1ccc(-c2nc3ncccn3c2Nc2ccccc2C)o1 | - | - | -[10 µM] | 40µM | -
COC(=O)N(C)C[C@H]1OCc2cn(nn2)CCCC(=O)N([C@@H](C)CO)C[C@@H]1C | . | . | . | . | -
CCNC(=O)CC1S/C(=N/N=C(\C)c2ccccc2)NC1=O (stereo not given) | - | - | -[10 µM] | - | 21.2µM
O=C(O)c1c[nH]c2c([N+](=O)[O-])cccc2c1=O | . | . | . | . | -
COc1ccc(OCC(=O)Nc2cc3oc4ccccc4c3cc2OC)cc1 | - | - | - | ? | -
FC(F)(F)c1nnc2c(Sc3ccccn3)nc3ccccc3n12 | 10µM | ? | 20µM | - | -
CCOC(=O)c1ccc(NC(=O)C(=O)NCc2ccc(/C=C(/C#N)C(=O)NCCOC)o2)cc1 | - | ? | - | - | -
O=C(NC(=S)Nc1ccccc1Cl)c1csnn1 | ? | 4.47µM | ? | 50.1µM | -
CC(NC(=S)Nc1ccc(S(=O)(=O)N2CCOCC2)cc1)C1CC2CCC1C2 (stereo not given) | ? | 20µM | ? | - | -
Cc1cc(C)n2cc(COc3ccc4ccccc4c3)nc2n1 | - | - | - | - | -
COCC(=O)N1CCC2(CCN(Cc3nccs3)CC2)CC1 | - | - | - | - | .
COc1c(Cl)cc(-c2noc(C)c2C(=O)NCCc2ccc(C)cc2)cc1Cl | - | - | - | - | -
COc1cccc(/C=N/NC(=O)CSCC(=O)Nc2ccccc2)c1O | 0.5µM | - | 1.6µM | - | -
CC(C)c1nnc(NC(=O)CCS(=O)(=O)Cc2ccccc2)s1 | - | . | - | ? | ?
O=C(Cn1cc(C(=O)c2cccs2)c2ccccc21)NCc1ccc2c(c1)OCO2 | - | 14µM | - | ? | -
O=C(Cc1ccccc1)NCC1CCCO1 (stereo not given) | - | - | - | - | -
C[C@]1(OC(=O)/C=C\c2ccccc2)C[C@@H](O)[C@@]2(O)C=CO[C@@H](O[C@H]3O[C@@H](CO)[C@@H](O)[C@@H](O)[C@@H]3O)[C@H]21 | - | - | - | - | .
CC1S/C(=N/N=C/c2cccs2)NC1=O (stereo not given) | 2.2µM | - | 7.1µM | - | -
COc1ccc(CN(C(=O)c2snc(C(N)=O)c2N)C(C(=O)NC2CCCC2)c2ccc(OC)c(OC)c2)cc1 (stereo not given) | - | . | - | - | -
Cc1ccccc1CN1[C@@H](CC2CCCCC2)COCCS1(=O)=O | - | . | - | - | 26.7µM
COc1ccc(O)c(/C=N/NC(=O)c2cccc(N3CCCC3=O)c2)c1 | 3.5µM | . | 3.5µM | - | -
C/C(CC(=O)Nc1ccc(Cl)cc1Cl)=N\NC(N)=S | - | ? | - | - | -
O=C(Nc1nc(-c2ccccn2)cs1)c1cccc(S(=O)(=O)N2CCOCC2)c1 | . | . | . | . | 19µM
O=C(CCCN1C(=O)/C(=C/c2ccccc2Cl)SC1=S)NNC(=O)c1ccc(Cl)cc1 | ? | . | ? | - | -
SMILES | RORgamma inh | ALDH1A1 inh | Gal4-VP16 FLuc | Sfp PPTase inh | PLK1 PBD inh
CCOC(=O)N1CCC(N2C(=O)c3ccc(C(=O)NCc4ccc(F)cc4)cc3C2=O)CC1 | - | - | - | - | -
CCCCNC(=O)C(NC(=O)c1cccc2ccccc12)C(=O)c1ccccc1 (stereo not given) | . | . | . | . | -
O=C(Oc1cncc(Cl)c1)c1ccco1 | ? | - | - | - | -
O=C(COC(=O)c1cc[n+]([O-])cc1)Nc1ccc2c(c1)OCCO2 | - | 14µM | - | - | -
CCCCNC(=O)C1C(c2ccccc2)=Nc2ccccc2N1C(=O)c1ccc(C)cc1 (stereo not given) | . | . | . | . | -
O=C(NCC1CCOCC1)C1Cc2c(-c3ccccc3Oc3ccccc3)ccnc2O1 (stereo not given) | . | . | . | . | -
O=C(/C(=C/O)N=Nc1ccc(Cl)cc1)c1ccncc1 | - | 10µM | - | - | ?
COc1ccc(Cc2noc(CN3CCN(Cc4cccc(Cl)c4)CC3)n2)cc1OC | - | 8.9µM | - | - | -
C=C(C)C(O)/C=C/CCCCCCC (stereo not given) | -[10 µM] | -[13.5 µM] | -[10 µM] | - | .
CC1CC2=C(NC(=S)NC2c2cccc(F)c2)/C(=C/c2cccc(F)c2)C1 (stereo not given) | 1µM | 1.3µM | 4.5µM | - | -
Cc1csc(NC(=O)CCCSc2nc3ccccc3s2)n1 | 32µM | 10µM | 2µM | - | -
CC(C)(C)OC(=O)NCCc1nnc(S(=O)(=O)Cc2ccc(Cl)cc2Cl)o1 | ? | 2.82µM | 7.08µM | - | ?
CN1C(=O)C(N=Nc2ccc([N+](=O)[O-])cc2)SC1=S (stereo not given) | . | . | . | . | 13µM
COP(=O)(OC)OC(C(=O)c1ccccc1)c1ccccc1 (stereo not given) | . | . | . | . | -
Cc1csc(NC(=O)c2cnc3ccccc3n2)n1 | 11.2µM | . | ? | - | -
COc1ccc(CC(=O)Nn2c(-c3ccccc3)nc3ccccc3c2=O)cc1 | - | 1µM | - | - | -
O=C(NCc1ccncc1)C1Cc2c(-c3ccccc3Oc3ccccc3)ccnc2O1 (stereo not given) | . | . | . | . | -
O=S(=O)(c1cccc(F)c1)N1CCN(Cc2cc3c(cc2Br)OCCO3)CC1 | . | . | . | . | -
O=c1[nH]c(=S)[nH]c2sc3c(c12)CCCCCC3 | 14.1µM | . | ? | - | ?
CC1=NN(C(=O)COc2ccccc2)C(O)(c2cccnc2)C1 (stereo not given) | - | - | - | - | -
Cn1c(-c2ccc(Br)o2)nc2cc(Br)ccc21 | ? | ? | - | 40µM | ?
CCN(CC)S(=O)(=O)c1ccc(Cl)c(C(=O)N2CCc3ccccc32)c1 | - | ? | - | - | -
COc1cc(/C=C2\SC(=Nc3ccccc3)N(CCc3c[nH]c4ccccc34)C2=O)ccc1OC(C)C(=O)O (stereo not given) | - | - | ? | - | ?
Cc1cc(S(=O)(=O)c2ccc(Cl)cc2)nc(S(=O)(=O)c2ccc(Cl)cc2)c1C#N | . | . | . | . | 2.7µM
O=C(O)c1ccc(Cl)c2c1C1C=CCC1C(c1ccccn1)N2 (stereo not given) | - | ? | - | 3.55µM | .
COc1cc(C(=O)NC(=S)N2CCCCCC2)cc(OC)c1OC | 0.89µM | - | 2.8µM | - | -
CCN(CC)CC#CCOC(=O)[C@@](O)(c1ccccc1)C1CCCCC1 | - | - | - | - | .
Cc1cccc(NC(=O)c2cc3ccccc3o2)c1 | - | - | 6.3µM | ? | -
